Measurements published in the supplement of paper PMC3342239.
Counter-ions that a name gives are not always drawn.

The compounds below were run on Saccharomyces cerevisiae (assay: fraction of cells in G1 phase (DNA content, flow cytometry); higher = more cells with unreplicated DNA (G1 delay)). Details: temperature: 30 C; YPD; JTY2953 pdr5 snq2 (sensitized); drug added to: cultures diluted from stationary phase; 6-7 h.
Procedure, shortened: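 Overnight cultures of sensitized JTY2953 were diluted 1∶200 into drug at a final 20 µg/ml and fixed after 6–7 h, and further runs treated dividing JTY2953 or BY4741, fixing them 6 h and 4.33 h later respectively. All growth used YPD at 30°C with S. cerevisiae and library drugs. After ethanol fixation and SYTOX Green staining, flow cytometry recorded 10,000 events. The G1 fraction equals the Dean-Jett-Fox G1 peak area over the G1 plus G2/M areas.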

| SMILES | fraction of cells in G1 phase |
| --- | --- |
| CC(C)Cc1ccc(C(C)C(=O)O)cc1 (stereo not given) [Ibuprofen] (96.9522 µM) | 0.575 |
| CN(C)c1nc(N(C)C)nc(N(C)C)n1 [Altretamine] (95.1095 µM) | 0.49 |
| C[C@]12CC[C@@H]3c4ccc(O)cc4CC[C@H]3[C@@H]1C[C@@H](O)[C@@H]2O [Estriol] (69.3505 µM) | 0.535 |
| CN(C)CCCOc1nn(Cc2ccccc2)c2ccccc12 [Benzydamine] (64.6382 µM) | 0.48 |
| CN(C)CCCSc1ccccc1NC(=O)/C=C/c1ccccc1 [Cinanserin] (58.7387 µM) | 0.456 |
| Cc1c(-c2cnccn2)ssc1=S [Oltipraz] (88.3617 µM) | 0.503 |
| NCCCC(O)(P(=O)(O)O)P(=O)(O)O [Alendronate] (80.6158 µM) | 0.456 |
| CS(=O)(=O)Nc1ccc([N+](=O)[O-])cc1Oc1ccccc1 [Nimesulide] (64.8687 µM) | 0.58 |
| CC(=O)SCC(Cc1ccccc1)C(=O)NCC(=O)OCc1ccccc1 (stereo not given) [Racecadotril] (51.8826 µM) | 0.509 |
| Cc1ccc(/C(=C\CN2CCCC2)c2ccccn2)cc1 [Trans-triprolidine HCl] (71.8389 µM) | 0.521 |
| Clc1ccc2nsnc2c1NC1=NCCN1 [Tizanidine HCl] (78.8287 µM) | 0.504 |
| CCCCCOC(=O)Nc1nc(=O)n([C@@H]2O[C@H](C)[C@@H](O)[C@H]2O)cc1F [Capecitabine] (55.6483 µM) | 0.442 |
| COc1cccc2c1C(=O)c1c(O)c3c(c(O)c1C2=O)C[C@@](O)(C(C)=O)C[C@@H]3O[C@H]1C[C@H](N)[C@H](O)[C@H](C)O1 [Daunorubicin HCl] (37.9123 µM) | 0.596 |
| CCCCCN(C)CCC(O)(P(=O)(O)O)P(=O)(O)O [Ibandronate] (62.65 µM) | 0.474 |
| C[C@@H]1CCC[C@H](C)N1NC(=O)c1ccc(Cl)c(S(N)(=O)=O)c1 [Clopamide] (57.8284 µM) | 0.525 |
| CC(C)C[C@H](NC(=O)[C@@H](Cc1c[nH]c2ccccc12)NC(=O)[C@H](Cc1ccc(O)cc1)NC(=O)[C@H](CO)NC(=O)[C@H](Cc1c[nH]c2ccccc12)NC(=O)[C@H](Cc1c[nH]cn1)NC(=O)[C@@H]1CCC(=O)N1)C(=O)N[C@@H](CCCNC(=N)N)C(=O)N1CCC[C@H]1C(=O)NCC(N)=O [Triptorelin] (15.2499 µM) | 0.468 |
| Nc1ccn([C@H]2CC[C@@H](CO)O2)c(=O)n1 [2',3' - dideoxycytidine] (94.687 µM) | 0.474 |
| CCCCC1C(=O)N(c2ccccc2)N(c2ccccc2)C1=O [Phenylbutazone] (64.8543 µM) | 0.499 |
| CN1C(C(=O)Nc2ccccn2)=C(O)c2ccccc2S1(=O)=O [Piroxicam] (60.3587 µM) | 0.505 |
| CCn1cc(C(=O)O)c(=O)c2cc(F)c(N3CCNCC3)nc21 [Enoxacin] (62.4364 µM) | 0.512 |
| CNNCc1ccc(C(=O)NC(C)C)cc1 [Procarbazine HCl] (90.3731 µM) | 0.49 |
| COc1ccc([C@@H]2Sc3ccccc3N(CCN(C)C)C(=O)[C@@H]2OC(C)=O)cc1 [Diltiazem] (44.3459 µM) | 0.544 |
| CN1CCC(=C2c3ccccc3CC(=O)c3sccc32)CC1 [Ketotifen fumarate] (64.6343 µM) | 0.496 |
| CN1CCCCC1CCN1c2ccccc2Sc2ccc([S+](C)[O-])cc21 (stereo not given) [Mesoridazine besylate] (51.7354 µM) | 0.476 |
| Cc1ccc(NC(=O)c2ccc(CN3CCN(C)CC3)cc2)cc1Nc1nccc(-c2cccnc2)n1 [Imatinib] (40.5173 µM) | 0.52 |
| CCOC(=O)/C=C(C)/C=C/C=C(C)/C=C/c1c(C)cc(OC)c(C)c1C [Etretinate] (56.4185 µM) | 0.557 |
| COCCc1ccc(OCC(O)CNC(C)C)cc1 (stereo not given) [Metoprolol tartrate] (74.8023 µM) | 0.491 |
| O=C(CCCN1CCN(c2ccccn2)CC1)c1ccc(F)cc1 [Azaperone] (61.0864 µM) | 0.582 |
| COc1ccc(C[C@H](N)C(=O)N[C@H]2[C@@H](O)[C@H](n3cnc4c(N(C)C)ncnc43)O[C@@H]2CO)cc1 [Puromycin 2HCl] (36.7377 µM) | 0.5 |
| Cn1cnc([N+](=O)[O-])c1Sc1ncnc2[nH]cnc12 [Azathioprine] (72.1241 µM) | 0.465 |
